Most compounds without a hit are left out; they make up all but 3.1% or so of the library.
ARNT-TACC3 inh: disrupts binding between human ARNT and TACC3. Q9Y6A5. AlphaScreen His-ARNT PAS-B/GST-TACC3 binding, luminescence; TACC3 fragment carries E629A point mutation. inhibition, % at 9.99 µM. actives 0.66% (n = 390,000). AID 623870;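 active means mean inhibition of replicates at least 50% and at least half of replicates each reaching 50%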
HSP90 inh: HSP90 refolding inhibition in rabbit reticulocyte lysate | luciferase refolding luminescence, 3 h | inhibition, % at 5.6 µM | actives 0.91% (n = 290,000);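 active means inhibition above the screen-wide mean plus 3 SD, computed separately per campaign, cut at about 16% in these data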;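 further: inhibitors lower the luminescence because luciferase stays unfolded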
HSF1 inhib: HSF1 inhibition; NIH3T3-HGL HSE-luciferase, MG132-induced, luminescence 8 h; active compounds read low; AID 2098; activity change, negative = inhibition, % at 7.5 µM (by protocol); actives 0.77% (n = 300,000);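 active means more than half of replicate wells show activity change below -50%, luminescence cut by over half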;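 further: luciferase reports HSF-1 transcriptional activity via heat shock element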
HSF-1 act: increases HSF-1 driven luciferase reporter signal; activation, % at 9 µM; actives 1.7% (n = 300,000); NIH3T3-HGL HSF-1 luciferase reporter, MG132, 8 h; 100% = twice DMSO control signal;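 active means mean replicate activation of at least 50% with a set share of replicates each reaching 50%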
HIF activator: HIF pathway transcriptional activation | U2OS HRE-luciferase reporter, luminescence; normalized: DMSO 0%, desferrioxamine 100% | activation, % at 7.5 µM (by protocol) | actives 0.32% (n = 300,000) | AID 1910;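 active means mean activation of at least 10% of the iron chelator positive control signal, with at least half of replicates also reaching 10%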
HSP90 confirm: HSP90 inhibition, confirmation assay. inhibition, % at 5.9 µM. rabbit reticulocyte lysate, luciferase refolding luminescence, 3 h. actives 64% (n = 2,300). shares compounds with HSP90 inh. AID 1846; in the data active means inhibition above about 18%
FLuc counter: firefly luciferase inhibition, HSP90 counter-screen; shares compounds with HSP90 inh; actives 48% (n = 2,300); inhibition, % at 5.9 µM; AID 1847; purified native firefly luciferase, luminescence;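 active means inhibition above the mean inhibition of all tested sample wells plus 3 SD, cut at about 10% in these data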
Target sequence (P08659 whole entry, looked up): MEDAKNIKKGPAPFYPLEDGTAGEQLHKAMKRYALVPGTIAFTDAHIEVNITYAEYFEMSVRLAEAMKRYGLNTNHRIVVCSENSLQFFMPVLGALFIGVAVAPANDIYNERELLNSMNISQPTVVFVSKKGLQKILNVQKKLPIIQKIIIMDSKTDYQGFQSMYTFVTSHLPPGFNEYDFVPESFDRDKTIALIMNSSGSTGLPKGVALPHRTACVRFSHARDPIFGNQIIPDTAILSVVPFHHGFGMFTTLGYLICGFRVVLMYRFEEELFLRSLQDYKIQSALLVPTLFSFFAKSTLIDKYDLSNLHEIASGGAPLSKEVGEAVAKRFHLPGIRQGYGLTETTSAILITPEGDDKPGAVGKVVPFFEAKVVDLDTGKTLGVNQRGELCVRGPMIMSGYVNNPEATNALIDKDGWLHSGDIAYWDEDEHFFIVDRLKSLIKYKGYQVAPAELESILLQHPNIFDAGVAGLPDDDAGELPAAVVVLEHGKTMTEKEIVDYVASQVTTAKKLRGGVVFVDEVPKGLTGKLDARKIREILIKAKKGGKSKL
AlphaScreen ctr: interferes with AlphaScreen signal, flagging false ARNT-TACC3 hits. shares compounds with ARNT-TACC3 inh. His-ARNT PASB-GST AlphaScreen artifact counter-screen, luminescence. AC50, µM (titrated, usually from 68 µM). actives 50% (n = 1,200);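 active means every separate test run was called active for a drop in luminescence, with AC50 within twice the top valid dose, actives reach about 71 µM in these data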
Hits are given with their value; - = inactive; . = no result given.

SMILES	ARNT-TACC3 inh	HSP90 inh	HSF1 inhib	HSF-1 act	HIF activator	AlphaScreen ctr	others
COCC(C)n1c(C)cc(C(=O)COC(=O)c2n[nH]c3ccccc23)c1C (stereo not drawn)	-	47	-53	-	-	.	HSP90 confirm=48;FLuc counter=45
CC(C)(C)C1CCc2[nH]c3ccccc3c(=O)c2C1 (stereo not drawn)	-	-	-	-	-	.
Cc1nnc(N/N=C/c2ccc(-c3ccc(Br)cc3)o2)n1N	51	-	-	-	-	-
CCN1CCSc2ccc(C(=O)NCc3cc(Br)ccc3OC)cc21	-	-	-	-	-	.
COCc1nnc(NC(=O)c2ccc(S(=O)(=O)N3CCCc4ccccc43)cc2)o1	.	-	-	-	-	.
c1ccc(CSc2nnc(-c3cccs3)o2)cc1	-	-	-	-	-	.
COc1ccc(N2C(=O)Cc3ccccc3C2=O)cc1	-	-	-	-	-	.
Cc1ccc(S(=O)(=O)N2CCN(C(=O)c3c(-c4ccccc4)noc3C)CC2)cc1C	-	-	-	-	-	.
CN(C)CCNc1ccc2ncn3c4ccc(O)cc4c(=O)c1c23	58.4	.	.	.	.	-
Cc1nnc(SCC(=O)Nc2nnc(-c3ccccc3)o2)s1	56	.	-	-	-	-
N#Cc1cc2ccc(N3CCOCC3)cc2cc1C#N	29	18	.	.	-	-	HSP90 confirm=-;FLuc counter=-
CCOC(=O)/C(=N/Nc1ccccc1OC)N1CCCc2ccccc21	34	-	-	-	-	44µM
CC1Cc2cc(/C(O)=C3/C(=O)C(=O)N(Cc4ccco4)C3c3cccs3)ccc2O1 (stereo not drawn)	-	36.2	-	-	-	.	HSP90 confirm=-;FLuc counter=-
CC1(C)CC(=O)C=C(Nc2ccccc2N)C1	51	-	-	-	-	-
CCOC(=O)c1ccc(N=c2sc(C(=O)OC)cc(=O)n2CCCN2CCOCC2)cc1	-	-	-	-	-	.
COCC(=O)Nc1ccc2c(c1)[C@@H]1C[C@H](CC(=O)NCc3cccnc3)O[C@@H](CO)[C@@H]1O2	-	.	.	.	.	.
CO[C@@H]1CN(C)C(=O)c2cc(NS(=O)(=O)CC(F)(F)F)ccc2OC[C@@H](C)N(C(=O)c2ccc3c(c2)OCO3)C[C@@H]1C	51	.	.	.	.	22µM
O=C(Nc1nc(-c2ccccn2)cs1)C1CCCC1	59	-	-	-	-	-
C[C@@H]1CN([C@@H](C)CO)C(=O)c2cc(NC(=O)C3CCCCC3)ccc2O[C@@H]1CN(C)Cc1ccc(C(F)(F)F)cc1	-	.	.	.	.	.
COc1cc2cc(C(=O)Nc3ccc4c(c3)OCCO4)[nH]c2cc1OC	-	35.7	-71.8	-	-	.	HSP90 confirm=62.5;FLuc counter=58.2
COc1ccc(S(=O)(=O)NCCc2c(C)nn(C)c2Oc2ccccc2)cc1	-	-	-	-	-	.
CCc1ccc(OCc2ccc(C(=O)O)o2)cc1	-	95.6	-	-	-	.	HSP90 confirm=93.9;FLuc counter=67.9
COc1cccc(CNC(=O)CSc2ccc(-c3ccccn3)nn2)c1	66	-	-	-	-	61µM
CCC(=O)N/N=C/c1ccc(OS(=O)(=O)c2ccccc2)cc1	-	21.6	-	-	-	.	HSP90 confirm=-;FLuc counter=-
CN1CCN(C(=O)C[C@@H]2CC[C@@H]3[C@H](COc4ccc(NC(=O)C5CCCCC5)cc4C(=O)N3C)O2)CC1	-	.	.	.	.	.
SMILES	ARNT-TACC3 inh	HSP90 inh	HSF1 inhib	HSF-1 act	HIF activator	AlphaScreen ctr	others
COc1ccc2nc(/N=C/c3c(C)[nH]n(-c4ccc(C)cc4)c3=O)sc2c1	55	-	-	-	-	-
Cc1cccc(Nc2nc(-c3ccccn3)cs2)n1	72.7	-	-	-	-	46.7µM
Oc1c(C(Nc2cccc(C(F)(F)F)c2)c2ccncc2)ccc2cccnc12 (stereo not drawn)	53.4	-	-	-	23.6	4.07µM
CN1CCN(C(=O)C[C@@H]2C[C@H]3c4cc(NC(=O)NC5CCCC5)ccc4O[C@H]3[C@@H](CO)O2)CC1	-	.	.	.	.	.
COc1ccc(/C=N/Nc2ccc(C(=O)O)cc2)cc1Br	-	59.9	-77.7	-	-	.	HSP90 confirm=76.5;FLuc counter=76.4
COc1ccc(OC)c(N/C=C/C(=O)c2ccccc2)c1	-	70.3	-	-	-	.	HSP90 confirm=92.2;FLuc counter=84.5
CO[C@@H]1CN(C)C(=O)c2cc(NC(=O)CC(F)(F)F)ccc2OC[C@@H](C)N(C(=O)C2CCOCC2)C[C@H]1C	-	.	.	.	.	.
CO[C@H]1CN(C)C(=O)c2ccc(NS(C)(=O)=O)cc2OC[C@H](C)NC[C@H]1C	-	.	.	.	.	.
COc1ccc(CC(=O)Nc2cccc(-c3cn4ccccc4n3)c2)cc1	-	-	-	-	-	.
O=S(=O)(/N=C(\c1ccccc1)N1CCOCC1)c1ccc(Cl)cc1	-	-	-	-	-	.
c1ccc(-c2nnc(-c3ccccn3)nc2Nc2cnc3ccccc3n2)cc1	.	.	.	.	.	0.76µM
CN(C)C(=O)C[C@@H]1C[C@H]2c3cc(NC(=O)NC4CCCC4)ccc3O[C@H]2[C@H](CO)O1	-	.	.	.	.	.
NC1=NN=C(N2N=C(c3ccco3)CC2(O)C(F)(F)F)n2ncnc2C1 (stereo not drawn)	72.9	-	-	-	-	-
Cc1ccc2nc(-c3ccccn3)[nH]c2c1	39	46	-	-	-	-	HSP90 confirm=61;FLuc counter=51
C=CC1c2ccccc2/C=C(C(=O)OC)\C(C(=O)OC)=C/N1Cc1ccc(OC)cc1 (stereo not drawn)	-	.	.	.	.	.
O=S(=O)(N[C@H]1CC[C@@H](CCn2cc(-c3cccc(F)c3)nn2)O[C@@H]1CO)c1ccc(F)cc1	-	.	.	.	.	.
CC(C)C1Cc2c(sc3ncnc(NN)c23)CO1 (stereo not drawn)	61.0	-	-	-	-	16.5µM
Cc1ccc(C2=NN(C3=NN=C(N)Cc4ncnn43)C(O)(C(F)(F)F)C2)cc1 (stereo not drawn)	-	-	-	-	-	.
CC(=O)c1cccc(NC(=O)CN2CCN(Cc3ccccc3)CC2)c1	-	-	-	-	-	.
C(=C\c1nc2ccccc2[nH]1)/c1ccccc1	-	30.8	-	-	-	.	HSP90 confirm=53.7;FLuc counter=48.2
C[C@@H]1CN([C@H](C)CO)C(=O)c2cc(NC(=O)CCC(F)(F)F)ccc2O[C@@H](C)CCCCO[C@H]1CN(C)C(=O)C1CCCCC1	-	.	.	.	.	.
C=CCNC(=S)N/N=C/c1ccc(-c2cccc([N+](=O)[O-])c2)o1	-	-	-	-	-	.
Cc1cc(C)cc(S(=O)(=O)Cc2noc(C(=O)NCc3ccccc3)c2C(=O)NCc2ccccc2)c1	-	.	.	.	.	.
COc1ccc(NC(=O)N[C@H]2CC[C@@H](CCn3cc(-c4ccccc4)nn3)O[C@@H]2CO)cc1	-	.	.	.	.	.
C[C@@H]1CN([C@H](C)CO)C(=O)c2cc(N(C)C)ccc2O[C@@H](C)CCCCO[C@@H]1CN(C)C(=O)c1ccncc1	-	.	.	.	.	.

From PubChem
